Screening results deposited in PubChem by several laboratories.
SUMO HTRF inh: inhibitors of in vitro SUMOylation cascade, primary screen, biochemical, HTRF, uHTS. SUMO-conjugating enzyme UBC9 (Homo sapiens), P63279. 0.36% of 290,000 active. HTRF SUMOylation assay, SAE1/SAE2 + UBC9. inhibition, % at 35 µM; in the data active = inhibition above about 50%, passing the limit was not always enough; inconclusive = no clear call, values can overlap the other calls
Target sequence (P63279 whole entry, looked up): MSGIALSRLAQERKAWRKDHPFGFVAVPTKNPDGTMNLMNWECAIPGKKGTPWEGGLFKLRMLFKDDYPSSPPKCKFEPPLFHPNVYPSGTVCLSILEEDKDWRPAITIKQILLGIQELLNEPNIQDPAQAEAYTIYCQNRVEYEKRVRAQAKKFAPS
eIF4H inh: human eIF4H binding inhibitors, primary screen, translation initiation inhibitor project, biochemical, uHTS, fluorescence polarization; Eukaryotic translation initiation factor 4H (Homo sapiens), Q15056; eIF4H fluorescence polarization binding assay; inhibition, % at 35 µM; 0.94% of 290,000 active; AID 2012, 2009;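 also: calls also rest on retests at 20 µM and on dose response follow-up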
ALR inh: inhibitors of human ALR sulfhydryl oxidase, primary screen, biochemical, H2O2 detection, HRP-luminol luminescence, single point; 3.8% of 290,000 active; inhibition, % (test concentration not listed); purified ALR, DTT oxidation; FAD-linked sulfhydryl oxidase ALR (Homo sapiens), P55789;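 active = mean replicate inhibition above about 79%, with every replicate also reaching it, limit read from the data; inconclusive = only one of the two criteria met; inactive = mean below limit and not every replicate reaching it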
Target sequence (P55789 whole entry, looked up): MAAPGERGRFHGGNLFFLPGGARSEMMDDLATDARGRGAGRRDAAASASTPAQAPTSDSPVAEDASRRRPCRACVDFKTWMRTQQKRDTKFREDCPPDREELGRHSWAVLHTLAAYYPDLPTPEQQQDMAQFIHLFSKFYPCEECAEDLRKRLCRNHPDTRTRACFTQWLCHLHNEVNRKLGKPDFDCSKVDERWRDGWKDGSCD
PABP1 MLLE inh: inhibitors of PABP1 MLLE–PAM2 peptide binding, primary screen, biochemical, fluorescence polarization, FITC-PAM2, GST-MLLE. Polyadenylate-binding protein 1 (Homo sapiens), P11940. inhibition, % at 20 µM. 0.36% of 360,000 active; in the data active = inhibition above about 35%, passing the limit was not always enough
PABP FP inh: PABP poly(A) RNA binding inhibitors, primary screen, biochemical, fluorescence polarization, uHTS. 1% of 290,000 active. Polyadenylate-binding protein 1 (Homo sapiens), P11940. AID 2014, 2009. inhibition, % at 35 µM;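 also: calls also rest on retests at 20 µM and on dose response follow-up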
Efflux pump inh: inhibitors of Candida efflux pumps in yeast, primary screen, S. cerevisiae, Nile Red, multiplex | S. cerevisiae Candida pump triplex | AID 485275, 2010 | inhibition, % at 10 µM | 0.44% of 330,000 active;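 active = plate passing quality check with inhibition over a set limit, or well fluorescence over plate mean plus 4 SD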;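 also: Nile Red retained in pooled yeast measured as flow cytometry median fluorescence; higher means more Nile Red kept so more efflux inhibition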
Of the large screens only hits and unclear results are named; the others gave an inactive call. This is a sample that favours compounds with a hit; in the whole collection about 4.7% have one here. Unless noted, no rule for the calls is given here.

Cc1nn(CC(=O)NNC(=S)Nc2ccccc2)c(C)c1[N+](=O)[O-]	ALR inh 79.8
O=C(Nc1cccc(F)c1)c1ccc2ncsc2c1	none (no result: ALR inh)
COc1ccccc1N=c1oc2cc(O)ccc2cc1C(N)=O	none (no result: ALR inh)
CCCn1c(N)c(N(CCOC)C(=O)c2cc(S(=O)(=O)N3CCCCCC3)ccc2OC)c(=O)[nH]c1=O	none
CCOc1cc(/C=N/Nc2nc(Nc3ccccc3)nc(N3CCCCC3)n2)ccc1OCC(=O)O	ALR inh 97.2, PABP FP inh inconclusive
Cc1cc(C)cc(NC(=S)Nc2ccc(Cl)c(Cl)c2)c1	PABP1 MLLE inh 42.6
COc1cc2oc(-c3ccc(O)cc3)cc(=O)c2c(O)c1OC	ALR inh 98.0
COCCn1c(SCC(=O)Nc2ccccc2F)nnc1-c1ccoc1C	none
Cc1ccc(O)c(C2=NCCNC(C(F)(F)F)=C2)c1	ALR inh 91.2
CCn1c(SCC(=O)Nc2ccc(OCc3ccccc3)cc2)nnc1-c1ccco1	none
O=C(NCC(c1ccco1)N1CCCCC1)c1cccnc1 (stereo not given)	none (no result: SUMO HTRF inh, eIF4H inh, PABP FP inh)
COc1cc(/C=N/Nc2ccc(Cl)c(C(=O)O)c2)ccc1OC(=O)c1cccs1	ALR inh 97
COc1cccc(Nc2nc3ccccc3n3nnnc23)c1	ALR inh 97.3
Nc1nc(-c2ccco2)c(-c2ccco2)s1	eIF4H inh inconclusive, PABP1 MLLE inh 44, PABP FP inh inconclusive
COc1ccccc1OCC(=O)N1CCN(S(=O)(=O)c2ccc(Cl)cc2)CC1	none (no result: SUMO HTRF inh, eIF4H inh, ALR inh, PABP FP inh, Efflux pump inh)
COc1cc(/C=N/Nc2nn3cnnc3c3ccccc23)ccc1O	none
Cc1cc(NC(=O)CSC2=NCCS2)no1	PABP1 MLLE inh 44 (no result: ALR inh)
O=C(NCC(c1ccco1)N1CCCC1)c1cn(-c2ccccc2)nc1-c1ccc(F)cc1 (stereo not given)	none (no result: SUMO HTRF inh, eIF4H inh, ALR inh, PABP FP inh, Efflux pump inh)
COc1cccc(/C=C(\C#N)c2nc3ccc(C)cc3[nH]2)c1OCC(=O)O	none
COc1ccc(/C=N/Nc2nc(Nc3ccccc3)nc(N3CCCCC3)n2)cc1OC	ALR inh 98.4
COc1ccc(NC(=O)COC(=O)CCNS(=O)(=O)c2ccccc2)cc1OC	eIF4H inh active, PABP FP inh 58.1
N#CCCn1cc(/C=N/O)c(-c2ccccc2)n1	none
CN1C(=O)N(C)C2(c3ccccc3)Nn3c(s/c(=C/c4ccccc4F)c3=O)=NC12c1ccccc1 (stereo not given)	none (no result: ALR inh, PABP1 MLLE inh)
O=C(NCc1n[nH]c(=S)n1-c1ccccc1)c1ccc(S(=O)(=O)N2CCOCC2)cc1	ALR inh 90.9
O=C(Nc1ccccc1Cl)C(Cl)C(=O)c1ccccc1 (stereo not given)	eIF4H inh 8.0 (no result: ALR inh, Efflux pump inh)
O=C1NN(c2ccccc2)C(=O)/C1=C/c1ccc(-c2ccc(C(=O)O)cc2)o1	eIF4H inh 68, ALR inh 99, PABP FP inh 70
CCOC(=O)c1cc2c(=O)n3cccc(C)c3nc2n(C)c1=N	eIF4H inh 96, PABP FP inh 62 (no result: ALR inh, PABP1 MLLE inh, Efflux pump inh)
O=C(C(Cc1ccccc1)NS(=O)(=O)c1cccc2cccnc12)N1CCc2ccccc21 (stereo not given)	ALR inh 88.0
CC(C)c1ccc(NC2CCCN(C(=O)c3cccs3)C2)cc1 (stereo not given)	ALR inh 98.7
CCOC(=O)N1CCC(NC(=O)c2cc(S(=O)(=O)N3CCC4(CC3)OCCO4)ccc2F)CC1	ALR inh 99
COc1ccc(Nc2nc(-c3sc(C)nc3C)cs2)cc1	none
Cc1ccccc1OCC(=O)Nc1ccc(Cc2ccncc2)cc1	none
Cc1ccc2nc(-c3cc(N)cc(N)c3)oc2c1	none
COc1ccc(CNC(=O)CN2C(=O)CCSc3ccc(S(=O)(=O)N4CCCC4)cc32)cc1	none
Cc1cc(C)c2c(N)c(C(=O)Nc3ccc(C)c(C)c3)sc2n1	none
O=C1CC(Sc2ncccc2C(=O)O)C(=O)N1 (stereo not given)	none
Cc1[nH]c(=S)c(C#N)c(-c2ccco2)c1C(=O)N(C)C	PABP FP inh 18
CCCn1c(CN2CCN(C(=O)c3ccco3)CC2)nc2cc(S(=O)(=O)N(C)C)ccc21	none (no result: SUMO HTRF inh, eIF4H inh, ALR inh, PABP FP inh, Efflux pump inh)
C/C(=N\Nc1ccc(S(=O)(=O)N2CCCCC2)cn1)c1cccc(Br)c1	none (no result: SUMO HTRF inh, eIF4H inh, PABP FP inh)
CC1(C(=O)NCCCN2CCCC2=O)CCN1CCc1ccccc1 (stereo not given)	none (no result: SUMO HTRF inh, eIF4H inh, ALR inh, PABP FP inh, Efflux pump inh)
COc1ccc2c(C(=O)CN3CCSCC3)c[nH]c2c1	none
Cn1ccnc1SC(=O)N1c2ccccc2Sc2ccccc21	ALR inh 99
CC1=C(C(=O)N(C(C)C)C(C)C)CC(CC(=O)NCc2ccco2)C(=O)N1Cc1ccc(F)cc1 (stereo not given)	none (no result: SUMO HTRF inh, eIF4H inh, ALR inh, PABP FP inh, Efflux pump inh)
O=C(NC(=S)N(Cc1ccccc1)c1ccccn1)C1CC1	ALR inh 99
Cc1cc(C)n2cc(CSCc3ccco3)nc2n1	none (no result: ALR inh)
CC(=O)Nc1ccc(SCCN2CC[C@@H](O)CCC2=O)cc1	none (no result: SUMO HTRF inh, eIF4H inh, PABP FP inh)
O=C(NN=C1CCCC1)c1cc(-c2ccccc2)n[nH]1	ALR inh 97
O=C(CSc1nnc(-c2ccco2)o1)c1ccc[nH]1	eIF4H inh 83, ALR inh 98
CCOC(=O)CCCCC(=O)c1[nH]c(=O)[nH]c1CSc1nc(-c2ccccc2)c(C#N)c(=O)[nH]1	PABP1 MLLE inh 40
COc1cc(CCC(=O)Nc2ccc(Br)c(C(F)(F)F)c2)cc(OC)c1OC	eIF4H inh active, PABP FP inh 100.2
Oc1ccc(N=Cc2ccc(OCc3ccccc3)cc2)cc1	eIF4H inh 95, PABP FP inh 58
O=C(O)c1cccc2c1C(=O)c1ccc(N3CCN(Cc4ccc5c(c4)OCO5)CC3)cc1S2(=O)=O	none (no result: SUMO HTRF inh, eIF4H inh, ALR inh, PABP FP inh, Efflux pump inh)
CC12C=CC(=O)C=C1CCC1C2C(=O)CC2(C)C1CCC2(O)C(=O)CO (stereo not given)	none (no result: SUMO HTRF inh, eIF4H inh, ALR inh, PABP FP inh, Efflux pump inh)
CC(C)(C)Cc1c(C2CCCCC2)nc2ccc(Cl)cn12	none (no result: SUMO HTRF inh, eIF4H inh, ALR inh, PABP FP inh, Efflux pump inh)
CNC(=S)N/N=C/c1ccc(C(C)C)cc1	none (no result: SUMO HTRF inh, eIF4H inh, PABP FP inh)
COc1ccccc1NC(=O)CN1CCN(CC(=O)Nc2ccc3c(c2)OCO3)CC1	none
O=C1CSC(c2cccnc2)N1c1cccc(Cl)c1 (stereo not given)	ALR inh 98.6
CC(=O)c1ccc(OC(C)C(=O)NCC2(N3CCOCC3)CCCCC2)cc1 (stereo not given)	none (no result: SUMO HTRF inh, eIF4H inh, PABP FP inh)
CCOc1ccc(-c2nc(=S)[nH][nH]2)cc1	none (no result: ALR inh)
COc1ccc2nc(-c3ccco3)c(-c3ccco3)nc2c1	SUMO HTRF inh 71, eIF4H inh 98, PABP1 MLLE inh 40, PABP FP inh 87
COc1ccc(/C=C/C(=O)NC(=S)NNC(=O)Cc2cccs2)cc1	none
COc1ccccc1-c1cccc([C@@H]2C[C@H]3[C@H](CON3C)CN2C(=O)CCc2ccccc2)c1	none (no result: SUMO HTRF inh, eIF4H inh, ALR inh, PABP FP inh, Efflux pump inh)
N#Cc1c2c(c(NCCCN3CCOCC3)n3c1nc1ccccc13)CCC2	eIF4H inh 93, PABP FP inh 70
CCCCCCCCN1[C@@H](CC(=O)O)c2ccc(C(F)(F)F)cc2S1(=O)=O	ALR inh 97.4 (no result: SUMO HTRF inh, eIF4H inh, PABP FP inh)
Cc1cc(C)n(-c2nnc(C)n2/N=C/c2ccco2)n1	none
Cc1ccc(NC(=O)CN(C)C(=O)C2COc3ccccc3O2)cc1 (stereo not given)	none
Cc1cc(NC(=O)CSCC(=O)N(C)Cc2ccc(F)cc2)no1	none
